Bioassay records deposited in PubChem BioAssay by National Center for Advancing Translational Sciences (NCATS).
VACV Venus inh – vaccinia inhibition (Venus reporter) | 0.46% of 330,000 active | Potency, µM (highest dose often 36.5 µM), for the others: at the highest dose activity change, negative = inhibition, most hits filed as inhibitors | Vaccinia virus Venus reporter expression, fluorescence; calls by dose curve; tested in A549 cells; note: nearly all actives have a fitted effect of over 30% in size
Lassa entry inh – blocks Lassa virus binding to or entry into cells; Lassa virus pseudotype entry inhibition, cell reporter; Potency, µM (doses to about 37.9 µM), for the others: at the top dose activity change, negative = inhibition, most hits filed as inhibitors; 1.2% of 300,000 active; AID 540256; calls by dose curve; tested in HEK293 cells; note: nearly all actives have a fitted effect of over 50% in size
MARV entry inh – Marburg virus entry inhibition. Potency, µM (series often up to 37.8 µM), without a hit: at the top dose activity change, negative = inhibition, hits mostly inhibitors. 1.8% of 300,000 active. AID 540276. Marburg virus pseudotyped entry inhibition, cell reporter; calls by dose curve; tested in HEK293 cells
Vaccinia mCherry – inhibitors of vaccinia virus infection (mCherry reporter signal); Vaccinia virus mCherry reporter infection, fluorescence; 0.63% of 310,000 active; Potency, µM (series often up to 36.5 µM), for the others: at the highest dose activity change, negative = inhibition, hits mostly inhibitors; AID 720579; calls by dose curve; tested in A549 cells; note: nearly all actives have a fitted effect of over 35% in size
Active calls of the source: *; i = inactive; ? = inconclusive; . = no result given; [ ] = remark or other dose. Shown are actives, neighbours in structure and some others; about 2.5% of the full set was active somewhere. % is set by controls: 0 for no effect and ±100 for the full control effect; potency is the fitted concentration of half-maximal effect.

SMILES	VACV Venus inh	Lassa entry inh	MARV entry inh	Vaccinia mCherry
C[C@H]1C(C(=O)N2CCCC2)=Cc2[nH]c(=O)[nH]c2C=C1c1ccccc1	.	.	18%[14.2 µM]	.
CN(C)C=NC(=O)c1cc(C(=O)c2ccc(C(C)(C)C)cc2)c[nH]1	-2%	3.2µM*	?	i
CCOc1ccc(-c2ccc(SC)nn2)cc1	-1%	2.8µM*	1.3µM*	-8%
O=C(CCl)N(Cc1ccccc1)c1ccccc1	.	?	16µM*	.
Cc1cccc(C(=O)N2CCC(=O)N(C(COCc3ccc(Cl)cc3)Cc3ccccc3)CC2)c1 (stereo not drawn)	-28%	10µM*	-4%	-25%
CCCCOC(=O)NS(=O)(=O)c1sc(CC(C)C)cc1-c1ccc(Cn2c(CC)nc3c(C)cc(C)nc32)cc1	.	9.2µM*	10µM*	.
O=C(Cc1ccc2c(c1)OCO2)N1CCOc2ccc(CN3CCOCC3)cc2C1	12%	.	.	-3%
CCOc1cccc(CN2CCC(n3cc(C(=O)N4CCCCC4)nn3)CC2)c1O	-8%	.	.	-17%
COC(=O)N1C/C=C\C(c2ccc(OC)cc2)N(Cc2ccc(F)cc2)C(=O)C1 (stereo not drawn)	-22%	.	.	-19%
COc1cccc(CC(=O)NCC2Cc3cc(Cl)cc(-c4ncccn4)c3O2)c1 (stereo not drawn)	-23%	.	.	-6%
Cc1c(C(=O)N2CCCC2)sc2ncnc(NCCN(C)C)c12	-19%	.	.	i
C#CCN(Cc1ccc(OCCC)cc1)S(=O)(=O)c1ccc(Br)cc1F	.	-25%[46.1 µM]	.	.
O=C1N(Cc2ccc(Br)cc2)c2cccc(Br)c2[C@@]12O[C@H](COc1ccccc1)CC1=CCCC12 (stereo partly drawn)	.	.	11%[14.2 µM]	.
Cn1c(-c2cc(Cl)ccc2O)nc2c1c(=O)[nH]c(=O)n2Cc1ccccc1	-22%	?	2µM*	-18%
CC1C=C2OC(N)=C(C#N)C(c3ccncc3)C2C(=O)N1CCN(C)C (stereo not drawn)	.	.	1%	.
COc1ccccc1CC(=O)Nc1cc2oc3ccccc3c2cc1OC	-30%	4%	?	?
CC(C)CN(CC(C)C)c1ccc(/C=C/c2ccnc3ccccc23)cc1	41%	.	.	20%
Nc1cc(Cl)nc(N/N=C/c2c(O)ccc3ccccc23)n1	?	?	?	28µM*
S=C1SCN(Cc2ccccn2)CN1Cc1ccco1	-10%	14%[14.3 µM]	9.2µM*	i
CCOC(=O)N/N=C1\C[C@@H](O)[C@@H](O)[C@@H]2[C@@H]3C(=O)N(c4ccc(F)cc4F)C(=O)[C@@H]3CC[C@@H]12	.	.	-21%[14.2 µM]	.
COc1cccc(/C=N/Nc2nc(N3CCCC3)nc(N3CCCC3)n2)c1O	-26%	16%	26µM*	-14%
Cc1ccc(C(=O)/C=C2\NCC(C)NC2=O)cc1 (stereo not drawn)	0%	8.9µM*	5.6µM*	-7%
COc1ccc2[nH]c3c(c2c1)CCN1C(=O)C(CC(=O)NCCc2ccccn2)C[C@H](C(=O)N2CCCCC2)[C@@]31CCc1ccccc1 (stereo partly drawn)	-28%	.	-3%	?
CN(C)c1ccc(-c2nn3c(-c4ccc(Cl)cc4)nnc3s2)cc1	-8%	-4%	20%	-9%
Cc1nn2c(COc3ccc(NC(=O)c4ccccc4Cl)cc3)nnc2c2ccccc12	-30%	?	7.1µM*	i
SMILES	VACV Venus inh	Lassa entry inh	MARV entry inh	Vaccinia mCherry
CCc1ccc(NC(=O)CSC2=C(C#N)[C@H](c3ccco3)C3=C(CCCC3=O)N2)cc1	.	.	-29%	.
COCCn1c(=NC(=O)c2cc(-c3cccs3)nc3ccccc23)sc2cc(S(N)(=O)=O)ccc21	?	?	9.2µM*	?
CCOc1ccc(/C=C/C(O)=C2/C(=O)N(C)C3(C)CC2c2ccccc2O3)cc1OC (stereo not drawn)	-28%	3.5µM*	?	?
Cc1cccc(C(=O)Oc2ccccc2/C=N/NC(=O)c2ccc(NC(=O)C(C)(C)C)cc2)c1	-21%	-9%	?	-28%
CCN(CC)c1ccc(/C=N/NC(=O)c2ccco2)cc1	-25%	4.5µM*	7.3µM*	-28%
NC(N)=N/N=C/c1cn(-c2ccccc2)nc1-c1cccs1	.	?	23µM*	.
COc1ccc2nc(-c3ccc(N)cc3)[nH]c2c1	-13%	?	?	-13%
Cc1ccc(CSCC(=O)NCc2ccco2)cc1	-9%	1.4µM*	-11%	i
CN(C)/C=N/c1nc(-c2ccc3ccccc3c2)cs1	-9%	10µM*	?	-16%
O=c1[nH]c(=S)[nH]c(O)c1N=Nc1ccc(S(=O)(=O)N2CCc3ccccc32)cc1	-1%	-14%	-24%[46.1 µM]	?
CCN1CCN(C(CNS(=O)(=O)c2ccc(OC)c(C)c2)c2cccnc2)CC1 (stereo not drawn)	-6%	36%	3%	0%
CC(=O)c1ccc(F)c(-c2cc(C)cc3c2OC(CNC(=O)c2ccnn2C)C3)c1 (stereo not drawn)	?	.	.	-12%
Cc1cccc(C(=O)N2CCC(=O)N(C(COCc3cccc(Cl)c3)Cc3ccccc3)CC2)c1 (stereo not drawn)	-26%	8.2µM*	-8%	-24%
O=C(CN1CCc2ccccc2C1)Nc1ccccc1F	-7%	?	?	-14%
COc1ccc(N2C(=O)N3[C@H](c4ccccc4)[C@@H](C)C[C@H]4c5ccccc5C[C@]43C2=O)cc1	.	.	2%[14.2 µM]	.
Fc1ccc(-c2ncn(C3CCNCC3)c2-c2ccnc(Oc3ccc4c(c3)OCO4)n2)cc1	.	13µM*	.	.
COc1ccc(C(=O)c2sc(Nc3cccc(OC)c3)c(C(=O)Nc3cccc(C)c3C)c2N)cc1	.	?	21µM*	.
COc1cc(C2CC(=O)c3c([nH]c(C(=O)OC4CCCCC4)c3C)C2)cc(OC)c1OC (stereo not drawn)	?	6.3µM*	.	-17%
O=C(CCl)Nc1cc(SCC(O)CO)cc([N+](=O)[O-])c1 (stereo not drawn)	4µM*	?	?	2.8µM*
CCN1CCc2c(OCC(=O)N3N=C(c4cccs4)CC3c3ccc(F)cc3)cccc2C1=O (stereo not drawn)	?	11µM*	?	?
O=C(Nc1cnn(Cc2ccc(Cl)c(Cl)c2)c1)C12CC3CC(CC(C3)C1)C2	?	?	13µM*	18µM*
Cc1cc(NC(=O)OC2CCCCC2)ccc1[N+](=O)[O-]	8%	?	10µM*	-21%
COc1ccc(NC(=O)[C@@H](NC(=O)c2ccccc2)C(C)C)cc1S(=O)(=O)N1CCCCC1	-15%	-2%	0.11µM*	i
CCc1cccc2c(C(=O)C(NCCCOC)c3ccccc3)c[nH]c12 (stereo not drawn)	5%	?	13µM*	i
CC(C)(C)NCC(=Cc1ccccc1)C(=O)c1ccccc1	?	7.1µM*	7.9µM*	10µM*
CCOc1ccc(NC(=S)NC(=O)/C=C/c2ccc(Br)cc2)c([N+](=O)[O-])c1	-7%	21µM*	-24%	-10%
COc1ccc(-c2cc(C(=O)N/N=C/c3ccc4c(c3)OCO4)c3ccccc3n2)c(OC)c1	6%	2.5µM*	4µM*	?
Cc1[nH]c2ccccc2c1C(=O)COC(=O)c1ccccc1SCC(=O)N1CCCC1	-5%	.	.	5%
CCOC(=O)c1ccc(N(C(=O)c2ccccc2)c2ccccc2)cc1	-21%	.	.	i
